The values below come from PMC9838217, “Structure of SALL4 zinc finger domain reveals link between AT-rich DNA binding and Okihiro syndrome”.

Positions count from the first letter of the chain named.

What all share (assay): HT-SELEX; high values mean tight binding
Common to all, as to conditions: protein: recombinant; vector His6-GST; dsDNA, one strand shown

One assay addresses T1, SALL4 ZFC4 WT (HT-SELEX) (Mus musculus, UniProt Q8BX22 870-940).
T1 sequence: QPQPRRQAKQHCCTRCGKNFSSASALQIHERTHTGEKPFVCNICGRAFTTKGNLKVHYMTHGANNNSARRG
The procedure, abridged: (§1)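 Each canonical k-mer's binding signal is its read fraction expressed as fold change over the initial random library. Reads came from MiSeq sequencing, scanned for 6-mers, after up to 6 triplicate cycles in which purified recombinant mouse SALL4 zinc finger cluster 4 (residues 870–940, 1 µg) bound library DNA (1.5 µg first cycle, 200 ng later) in 100 µl of 10 mM Tris–HCl pH 7.5, 50 mM NaCl, poly(dI-dC), DTT for 10 min at room temperature. Complexes were then Ni2+ bead-captured, washed, PCR-amplified and reselected.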

Assay [1] deals with T2, SALL4 ZFC4 R900W (HT-SELEX) (Mus musculus, UniProt Q8BX22 870-940, R900W).
T2 sequence: T1 sequence with R31W
The essentials: as §1

Assay [2] addresses T3, SALL4 ZFC4 G921D (HT-SELEX) (Mus musculus, UniProt Q8BX22 870-940, G921D).
T3 sequence: T1 sequence with G52D
The essentials:
as §1

With AGTATC, the binding signal was 1.37 ± 0.0932 fold-change vs cycle 0 with SALL4 ZFC4 WT (HT-SELEX), 1.48 ± 0.12 fold-change vs cycle 0 in assay [1] and 1.44 ± 0.125 fold-change vs cycle 0 in assay [2].

In the case of AATGAA, the values for the binding signal (with SALL4 ZFC4 WT (HT-SELEX); in assay [1]; in assay [2]) were 2.19 ± 0.104 fold-change vs cycle 0, 2.17 ± 0.105 fold-change vs cycle 0 and 1.89 ± 0.135 fold-change vs cycle 0, respectively.

Take TGAGCA: the figures for the binding signal (with SALL4 ZFC4 WT (HT-SELEX); in assay [1]; in assay [2]) were 0.639 ± 0.0443 fold-change vs cycle 0, 0.737 ± 0.0106 fold-change vs cycle 0 and 0.843 ± 0.0202 fold-change vs cycle 0, respectively.

Consider GTAATA, for which the figures for the binding signal (with SALL4 ZFC4 WT (HT-SELEX); in assay [1]; in assay [2]) were 2.33 ± 0.177 fold-change vs cycle 0, 2.09 ± 0.144 fold-change vs cycle 0 and 1.81 ± 0.189 fold-change vs cycle 0, respectively.

Turning to AAGGTG, the binding signal in the assay with SALL4 ZFC4 WT (HT-SELEX) turned out to be 0.806 ± 0.0296 fold-change vs cycle 0; in assay [1], 0.944 ± 0.0313 fold-change vs cycle 0; in assay [2], 0.95 ± 0.0211 fold-change vs cycle 0.

For ACCGGA, the binding signal stood at 0.381 ± 0.0137 fold-change vs cycle 0 with SALL4 ZFC4 WT (HT-SELEX), 0.447 ± 0.0161 fold-change vs cycle 0 in assay [1] and 0.56 ± 0.0517 fold-change vs cycle 0 in assay [2].

In the case of CCTACA, the binding signal with SALL4 ZFC4 WT (HT-SELEX) was determined as 0.76 ± 0.0346 fold-change vs cycle 0; in assay [1] it was 0.876 ± 0.0282 fold-change vs cycle 0; in assay [2] it was 0.919 ± 0.0351 fold-change vs cycle 0.

For GCTTAC, the figures for the binding signal (in the assay with SALL4 ZFC4 WT (HT-SELEX); in assay [1]; in assay [2]) were 0.774 ± 0.0137 fold-change vs cycle 0, 0.852 ± 0.0208 fold-change vs cycle 0 and 0.908 ± 0.0208 fold-change vs cycle 0, respectively.

For the sequence ATTATG, the binding signal with SALL4 ZFC4 WT (HT-SELEX) turned out to be 2.78 ± 0.17 fold-change vs cycle 0; in assay [1], 1.94 ± 0.0249 fold-change vs cycle 0; in assay [2] it was 1.74 ± 0.121 fold-change vs cycle 0.

Take ACGGGA: the binding signal with SALL4 ZFC4 WT (HT-SELEX) is 0.422 ± 0.0189 fold-change vs cycle 0; in assay [1], 0.506 ± 0.0223 fold-change vs cycle 0; in assay [2] it was 0.583 ± 0.0299 fold-change vs cycle 0.

In the case of ATGAAG, the binding signal with SALL4 ZFC4 WT (HT-SELEX) is 1.56 ± 0.0293 fold-change vs cycle 0; in assay [1] it was 1.68 ± 0.108 fold-change vs cycle 0; in assay [2] it was 1.51 ± 0.124 fold-change vs cycle 0.

For the sequence GTGCAA, the figures for the binding signal (in the assay with SALL4 ZFC4 WT (HT-SELEX); in assay [1]; in assay [2]) were 0.539 ± 0.0349 fold-change vs cycle 0, 0.616 ± 0.0276 fold-change vs cycle 0 and 0.721 ± 0.0304 fold-change vs cycle 0, respectively.

Consider CGTACA, for which the results for the binding signal (with SALL4 ZFC4 WT (HT-SELEX); in assay [1]; in assay [2]) were 0.639 ± 0.0345 fold-change vs cycle 0, 0.729 ± 0.0226 fold-change vs cycle 0 and 0.802 ± 0.0376 fold-change vs cycle 0, respectively.

For the sequence ATCGGA, the binding signal with SALL4 ZFC4 WT (HT-SELEX) amounted to 0.708 ± 0.0433 fold-change vs cycle 0; in assay [1] it was 0.804 ± 0.0524 fold-change vs cycle 0; in assay [2], 0.928 ± 0.0274 fold-change vs cycle 0.

For the sequence GCGATA, the figures for the binding signal (with SALL4 ZFC4 WT (HT-SELEX); in assay [1]; in assay [2]) were 0.515 ± 0.0117 fold-change vs cycle 0, 0.534 ± 0.0163 fold-change vs cycle 0 and 0.668 ± 0.0315 fold-change vs cycle 0, respectively.

Consider CCATAC, for which the binding signal came out at 0.84 ± 0.0342 fold-change vs cycle 0 with SALL4 ZFC4 WT (HT-SELEX), 0.88 ± 0.0149 fold-change vs cycle 0 in assay [1] and 0.931 ± 0.0299 fold-change vs cycle 0 in assay [2].

On to AGGGAT, for which the binding signal with SALL4 ZFC4 WT (HT-SELEX) came out at 0.9983 ± 0.00779 fold-change vs cycle 0; in assay [1], 1.11 ± 0.0341 fold-change vs cycle 0; in assay [2], 1.07 ± 0.0457 fold-change vs cycle 0.

In the case of AGAGCA, the results for the binding signal (with SALL4 ZFC4 WT (HT-SELEX); in assay [1]; in assay [2]) were 0.756 ± 0.0413 fold-change vs cycle 0, 0.893 ± 0.0729 fold-change vs cycle 0 and 0.98 ± 0.0193 fold-change vs cycle 0, respectively.

For the sequence CCAAAC, the binding signal came out at 0.6318 ± 0.0044 fold-change vs cycle 0 in the assay with SALL4 ZFC4 WT (HT-SELEX), 0.729 ± 0.0202 fold-change vs cycle 0 in assay [1] and 0.813 ± 0.0511 fold-change vs cycle 0 in assay [2].

ACGTAG: the binding signal worked out at 0.7133 ± 0.00555 fold-change vs cycle 0 in the assay with SALL4 ZFC4 WT (HT-SELEX), 0.792 ± 0.0458 fold-change vs cycle 0 in assay [1] and 0.864 ± 0.0314 fold-change vs cycle 0 in assay [2].

Consider ACCTTG, for which the binding signal in the assay with SALL4 ZFC4 WT (HT-SELEX) was 0.8287 ± 0.00258 fold-change vs cycle 0; in assay [1], 0.986 ± 0.024 fold-change vs cycle 0; in assay [2], 1 ± 0.0262 fold-change vs cycle 0.

Consider AGATAC, for which the binding signal in the assay with SALL4 ZFC4 WT (HT-SELEX) came out at 1.32 ± 0.0304 fold-change vs cycle 0; in assay [1] it was 1.44 ± 0.052 fold-change vs cycle 0; in assay [2] it was 1.4 ± 0.118 fold-change vs cycle 0.

Regarding GTCCAC, the binding signal is 0.374 ± 0.044 fold-change vs cycle 0 with SALL4 ZFC4 WT (HT-SELEX), 0.454 ± 0.026 fold-change vs cycle 0 in assay [1] and 0.569 ± 0.0681 fold-change vs cycle 0 in assay [2].

Turning to CATCAG, the binding signal in the assay with SALL4 ZFC4 WT (HT-SELEX) was found to be 0.861 ± 0.0198 fold-change vs cycle 0; in assay [1], 0.967 ± 0.0193 fold-change vs cycle 0; in assay [2] it was 0.996 ± 0.0231 fold-change vs cycle 0.

Regarding CCTTAA, the binding signal with SALL4 ZFC4 WT (HT-SELEX) stood at 1.32 ± 0.0558 fold-change vs cycle 0; in assay [1], 1.49 ± 0.018 fold-change vs cycle 0; in assay [2], 1.37 ± 0.0901 fold-change vs cycle 0.

With ACGTCC, the binding signal was 0.359 ± 0.021 fold-change vs cycle 0 with SALL4 ZFC4 WT (HT-SELEX), 0.454 ± 0.0124 fold-change vs cycle 0 in assay [1] and 0.562 ± 0.0557 fold-change vs cycle 0 in assay [2].

With ATCAAA, the binding signal in the assay with SALL4 ZFC4 WT (HT-SELEX) was 1.96 ± 0.105 fold-change vs cycle 0; in assay [1], 1.83 ± 0.114 fold-change vs cycle 0; in assay [2], 1.69 ± 0.154 fold-change vs cycle 0.

On to AATTGC, for which the binding signal with SALL4 ZFC4 WT (HT-SELEX) worked out at 0.939 ± 0.042 fold-change vs cycle 0; in assay [1], 0.962 ± 0.0218 fold-change vs cycle 0; in assay [2], 1.04 ± 0.0209 fold-change vs cycle 0.

In the case of ATGCAG, the binding signal turned out to be 0.674 ± 0.0311 fold-change vs cycle 0 with SALL4 ZFC4 WT (HT-SELEX), 0.754 ± 0.0134 fold-change vs cycle 0 in assay [1] and 0.818 ± 0.0231 fold-change vs cycle 0 in assay [2].

Consider CCGATA, for which the binding signal came out at 0.671 ± 0.053 fold-change vs cycle 0 in the assay with SALL4 ZFC4 WT (HT-SELEX), 0.717 ± 0.0449 fold-change vs cycle 0 in assay [1] and 0.816 ± 0.0546 fold-change vs cycle 0 in assay [2].
